Assay outcomes deposited in PubChem BioAssay by National Center for Advancing Translational Sciences (NCATS).
AMA1-RON2 inh: inhibitors of Plasmodium falciparum AMA1-RON2 interaction. AID 720542. Potency, µM (top dose mostly 58.2 µM), without a hit: top-dose activity change, negative = inhibition, hits mostly inhibitors. AlphaScreen AMA1-biotinylated RON2 peptide binding. 360,000 compounds, 0.2% hits;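 note: potency is the fitted concentration of half-maximal effect; 0% = vehicle wells and -100% = peptide control; nearly all actives have a fitted effect of over 45% in size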
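AMA1 (3D7) with his tag at 25 nM final met compounds first, then biotinylated RON2 peptide at 25 nM; detection used donor plus acceptor beads, 10 µg/mL apiece, read by AlphaScreen after 30 min at room temperature.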
AmpC inh no detg: AmpC beta-lactamase inhibition without detergent. 330,000 compounds, 0.52% hits. P00811. AmpC nitrocefin hydrolysis, absorbance 480 nm, 0.0001% Triton. Potency, µM (top dose mostly 57.1 µM), without a hit: at the highest dose activity change, negative = inhibition, hits mostly inhibitors;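 note: potency is the fitted concentration of half-maximal effect; plate controls were no compound for no effect and no enzyme for full effect; nearly all actives have a fitted effect of over 20% in size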
Target sequence (P00811 whole entry, looked up): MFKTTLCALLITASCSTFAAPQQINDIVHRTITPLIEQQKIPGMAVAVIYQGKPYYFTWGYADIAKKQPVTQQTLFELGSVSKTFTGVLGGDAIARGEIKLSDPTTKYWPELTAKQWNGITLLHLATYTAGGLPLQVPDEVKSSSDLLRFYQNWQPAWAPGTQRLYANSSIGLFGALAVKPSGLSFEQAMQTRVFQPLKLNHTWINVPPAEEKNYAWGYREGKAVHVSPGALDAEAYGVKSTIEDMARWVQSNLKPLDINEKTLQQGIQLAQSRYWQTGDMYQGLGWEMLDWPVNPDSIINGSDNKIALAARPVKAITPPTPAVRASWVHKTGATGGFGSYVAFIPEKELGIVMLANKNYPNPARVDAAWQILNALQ
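AmpC (5.3 nM in the dispensed reagent) in 20 mM phosphate pH 7.0 with 0.01% (detergent screen) or 0.0001% Triton X-100 was preincubated with compounds for 15 min at room temperature. Nitrocefin was then added from an 800 uM solution, and hydrolysis was followed at 480 nm.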
CHX counter: counter-screen hit for Shiga toxin inhibitors, cycloheximide. AID 2314. max response, %. cell reporter, cycloheximide protein synthesis inhibition counterscreen. 300,000 compounds, 12% hits; in the data active = max response mostly above about 13%, no sharp cut-off; inactive = mostly below about 14%; note: read at 38.3 µM for the half of the compounds with a filed dose; 0% is about no effect
SARS PLP yeast: inhibitors of SARS-CoV papain-like protease in yeast. AID 485353. Potency, µM (series often up to 32.9 µM), for the others: top-dose activity, positive = growth rescue, usual class: activators. S. cerevisiae expressing SARS-CoV PLpro, growth rescue. 330,000 compounds, 0.19% hits; calls by dose curve; note: potency is the fitted concentration of half-maximal effect; 0% is about no effect; nearly all actives have a fitted effect of over 55% in size
AmpC detergent: blocks E. coli AmpC beta-lactamase in detergent assay; P00811; AmpC hydrolysis of nitrocefin, absorbance 480 nm, 0.01% Triton; Potency, µM (top dose mostly 114 µM), without a hit: top-dose activity change, negative = inhibition, most hits filed as inhibitors; 370,000 compounds, 0.041% hits; AID 485294;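 note: potency is the fitted concentration of half-maximal effect; 0% = no-compound wells and -100% = no-enzyme wells; nearly all actives have a fitted effect of over 25% in size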
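20 mM phosphate pH 7.0 + 0.01% (detergent screen) or 0.0001% Triton X-100; 5.3 nM AmpC reagent; cpd preinc 15 min RT; nitrocefin (800 uM stock) to start; A480 q20 s × 4 min; Activity was normalised to no-enzyme and no-compound control wells.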
Shiga toxin inh: inhibitors of Shiga toxin in Vero cells; 290,000 compounds, 9.2% hits; Vero cells, Shiga toxin protein synthesis inhibition reporter; AID 2315; inhibition, % at 38.7 µM; in the data active = inhibition mostly above about 28%, no sharp cut-off; inactive = mostly below about 43%; note: 0% is about no effect
Active calls of the source: *; [ ] = dose if it differs, or a comment. This is one part of a sample in which hits are shown more often than they occur. Unless noted, calls come from the whole dose curve; as a rule, active = well fitted curve in the direction sought with a large enough effect; inconclusive = small, poorly fitted or top-dose-only effect, or another doubt; inactive = no such curve, though single readings can be large; an effect the other way counts as inactive or inconclusive.

For Cc1nnsc1C(=O)N/N=C/c1ccc(OC(F)(F)F)cc1 the results were AMA1-RON2 inh 5%, AmpC inh no detg -31%, CHX counter 23*, SARS PLP yeast 1%, AmpC detergent inconclusive and Shiga toxin inh 64*.
COC(=O)N/N=C/c1cc(OC)c(O)c([N+](=O)[O-])c1 was read as AMA1-RON2 inh 19%, AmpC inh no detg -13%, CHX counter 92*, SARS PLP yeast 16%, AmpC detergent inconclusive and Shiga toxin inh 77*.
`CN(C)C=Nc1nc2ccccc2nc1N1CCCC1` gave AMA1-RON2 inh -4%, AmpC inh no detg -7%[2.29 µM], CHX counter 1, SARS PLP yeast 3%, AmpC detergent -14% and Shiga toxin inh 2.
For CC(=O)c1cccc(NC(=O)c2cnccn2)c1 the results were AMA1-RON2 inh 6%, AmpC inh no detg 0%, CHX counter 1, SARS PLP yeast -4%, AmpC detergent -13% and Shiga toxin inh -2.
For NS(=O)(=O)C#Cc1ccccc1 the results were CHX counter 26* and Shiga toxin inh 15*.
`O=C(CCCc1ccccc1)Nc1cccnc1Cl` gave AMA1-RON2 inh 1%, AmpC inh no detg 0%, CHX counter 10, SARS PLP yeast 0%, AmpC detergent 5% and Shiga toxin inh 74.
Screening O=C(Nc1ccc(F)cc1)Nc1csc2ccccc12 returned AMA1-RON2 inh -10%, AmpC inh no detg -43%, CHX counter 21*, SARS PLP yeast -8%, AmpC detergent 1% and Shiga toxin inh 97*.
COc1ccc(-c2cn3c(n2)sc2cc(C(=O)Nc4ccc(F)cc4Cl)ccc23)cc1 was read as AmpC detergent 17%.
For CCN(CC)c1ccc(/C=N/NC(=O)OC)c(O)c1 the results were AMA1-RON2 inh 3%, AmpC inh no detg -18%, CHX counter 55*, SARS PLP yeast -23%, AmpC detergent 0% and Shiga toxin inh 64*.
CCn1c(SCc2nc(-c3ccc(OC)c(OC)c3)no2)nnc1-c1cccs1 was read as AMA1-RON2 inh 5%, AmpC inh no detg 58%, CHX counter 15*, SARS PLP yeast -19%, AmpC detergent inconclusive and Shiga toxin inh 7.
O=C(Nc1ccc(N2CCCCCC2)cc1)c1ccccc1Cl was read as AMA1-RON2 inh inconclusive, AmpC inh no detg -38%, CHX counter 34*, SARS PLP yeast -3%, AmpC detergent 2% and Shiga toxin inh 53*.
For COc1ccccc1/C=C/C=C(\C#N)C(=O)NC(C)c1ccccc1 (stereo not given) the results were AMA1-RON2 inh -28%, AmpC inh no detg -31%, CHX counter 11*, SARS PLP yeast -6%, AmpC detergent -6% and Shiga toxin inh -2.
Oc1[nH]c2ccccc2c1N=Nc1ccc(C(F)(F)F)cn1 was read as AMA1-RON2 inh -4%, AmpC inh no detg -12%, CHX counter 18*, SARS PLP yeast -4%, AmpC detergent 5% and Shiga toxin inh 17.
`Cc1ccc(OCCCSc2n[nH]c(N)n2)cc1` gave AMA1-RON2 inh 13%, AmpC inh no detg -18%, CHX counter 15*, SARS PLP yeast -1%, AmpC detergent 2% and Shiga toxin inh 28.
COCCOC1CCN(C(=O)c2cc(COc3ccc(-n4cncn4)cc3)on2)CC1 was read as AMA1-RON2 inh -5%, AmpC inh no detg 30%, CHX counter 0, SARS PLP yeast -2%, AmpC detergent 2% and Shiga toxin inh -31.
For CN1C2CCC1CC(OC(=O)c1ccc(Cl)cc1)C2 (stereo not given) the results were AMA1-RON2 inh -5%, AmpC inh no detg 128%, CHX counter -2, SARS PLP yeast inconclusive, AmpC detergent -13% and Shiga toxin inh -23.
`O=C(COc1ccc(/C=N/NC(=O)c2cc3ccccc3o2)cc1Br)Nc1ccccc1` gave AMA1-RON2 inh 2%, AmpC inh no detg 2%, CHX counter 53*, SARS PLP yeast -8%, AmpC detergent -13% and Shiga toxin inh 112*.
CCc1sc(-c2ccccc2)nc1C(=O)OC was read as AMA1-RON2 inh 15%, AmpC inh no detg -3%, CHX counter 10, SARS PLP yeast 0%, AmpC detergent 2% and Shiga toxin inh 12.
`FC(F)Oc1ccc(NC(=S)NC2CCCCCCC2)cc1` gave AMA1-RON2 inh 38%, AmpC inh no detg -34%, CHX counter 34*, SARS PLP yeast 28%, AmpC detergent 3% and Shiga toxin inh 65*.
Cc1ccc(C)c(OCC(=O)NC2CCCCCC2)c1 was read as AMA1-RON2 inh -1%, AmpC inh no detg 45%, CHX counter 27*, SARS PLP yeast 5%, AmpC detergent 0% and Shiga toxin inh 11.
`Cc1cc(C)nc(NC(=O)c2cc3ccccc3o2)n1` gave AMA1-RON2 inh -6%, AmpC inh no detg 2%, CHX counter 4, SARS PLP yeast 1%, AmpC detergent 0% and Shiga toxin inh 39.
C[C@H]1CN([C@@H](C)CO)S(=O)(=O)c2ccc(Br)cc2O[C@H]1CN(C)C(=O)CCN1CCCCC1 was read as AMA1-RON2 inh 2%.
CS(=O)(=O)c1ccc(C(=O)NCCN2C(=O)S/C(=C\c3cccnc3)C2=O)cc1[N+](=O)[O-] was read as AMA1-RON2 inh -11%, AmpC inh no detg -19%, CHX counter 31*, SARS PLP yeast 1%, AmpC detergent -4% and Shiga toxin inh 8.
Screening CCOc1ccc(S(=O)(=O)NC2CCCCCC2)cc1 returned AMA1-RON2 inh 9%, AmpC inh no detg -15%, CHX counter 0, SARS PLP yeast -1%, AmpC detergent -1% and Shiga toxin inh -8.
Cc1ccc(NC(=O)c2cc(C)n(-c3cccc(C)c3)c2C)cc1 was read as AMA1-RON2 inh inconclusive, AmpC inh no detg 16µM*, CHX counter 76*, SARS PLP yeast -55%, AmpC detergent 2% and Shiga toxin inh 72*.
For Cn1cc(C(=O)c2cccc(Cl)c2)cc1C#N the results were AMA1-RON2 inh 13%, AmpC inh no detg -17%, CHX counter 4, SARS PLP yeast 3%, AmpC detergent 8% and Shiga toxin inh -11.
For Cc1ccc(C(=O)NNC(=O)c2cc(OCC(F)(F)F)ccc2OCC(F)(F)F)cc1 the results were AMA1-RON2 inh 77%, AmpC inh no detg -18%, CHX counter 18, SARS PLP yeast 1%, AmpC detergent -1% and Shiga toxin inh -9.
For CCOc1ccc2cc(C3CC(c4ccco4)=NN3S(C)(=O)=O)c(Cl)nc2c1 (stereo not given) the results were AMA1-RON2 inh -9%, AmpC inh no detg 69%, CHX counter -2, SARS PLP yeast -2%, AmpC detergent 2% and Shiga toxin inh -3.
O=[N+]([O-])c1ccc2[nH]c(O)c(N=NC(=S)Nc3cccnc3)c2c1 was read as AMA1-RON2 inh 98%, AmpC inh no detg -37%, CHX counter -2, SARS PLP yeast -1%, AmpC detergent inconclusive and Shiga toxin inh 15.
Cc1nn(-c2ccccc2)c2[nH]c(=O)c(CNc3ccc4c(c3)OCCO4)cc12 was read as AMA1-RON2 inh -12%, AmpC inh no detg -1%, CHX counter 42*, SARS PLP yeast 4%, AmpC detergent -10% and Shiga toxin inh 113*.
